Results on 22 molecules are retold here after publication PMC12136788.

To fix the notation:
B1: chr12:39756943:39756944:-_ENSG00000139116_ENST00000544797|hu_mus|hu_hu_hu_mus_False|48_78 (ssRNA)
RNA: GGGAGUUCUACAGUCCGACGAUCGGUUUGGCUGUUACCCCCAAGGGAAUCCUGCAAUAGUCUUGUUAGCUUAGAGUCUCUGUAAGGGACAUGUGUGGCUCUCUUGCUCUUGUCCCCCAAGGCGCUGAUUACAUUCCCAAGAGCCAACAGAGGAUUGAGCAUCA
B2: chr4:140309118:140309119:+_ENSG00000164134_ENST00000296543|hu_mus|FALSE|FALSE (ssRNA)
RNA: GGGAGUUCUACAGUCCGACGAUCGUAUCCAGGAGGCAUGAAAGCCAAAGCAUAAGGGAAAAGCUUAUGACAACUUGCUCUGUAGGCUUCGGCAGCUUCUUUACAGUCUCCUAGGCUACCAUCACACAAGGCUUCCAACACCUCCAACAGAGGAUUGAGCAUCA
B3: chr3:10015032:10015033:+_ENSMUSG00000027533_ENSMUST00000029046|mus_mus|mus_mus_mus_hu_True|1_58 (ssRNA)
RNA: GGGAGUUCUACAGUCCGACGAUCGUUUUUACCAUCACAAGUGAUGAUACAAUCUGGCUUGGCCAUUGCGCCCAUUUUCCUAAGAGCUAUUCCCACUCCUAGCUCCUUCAUGUAUUCAUCAAAGCCUUUGCUGUCCAUCAGGCGCAACAGAGGAUUGAGCAUCA
B4: 64658990_64660614_189_3pUTR_ENSMUSG00000024083_ENSMUST00000024889|mouse|control|control (ssRNA)
RNA: GGGAGUUCUACAGUCCGACGAUCAUCCAAUGAACUGGAACCUGAGGUGUUCUCCUUUGGAACAUCGUCUAGUUCCAACACUUCAUAGUCAUCACCAGCCCGACCCAAGCUUCUUUCAUGCCUGGUCAUACAUGGCUUAAAACUCAACAGAGGAUUGAGCAUCA
B5: 104713310_104714935_678_CDS_ENSG00000198431_ENST00000397736|human|control|control (ssRNA)
RNA: GGGAGUUCUACAGUCCGACGAUCAGCGACAUAGGAUGCUCCAACAACCAGGGUCUUACCCGGGCAGUAAGGCAAGGAGAAAAGAUCAUCACUGCUGAUGCAGUAUUCUUUGUCACCAGGGAUGCCCAAGUAACGUGGUCUUUCCAACAGAGGAUUGAGCAUCA
B6: chr11:4127340:4127341:+_ENSG00000167325_ENST00000300738|hu_mus|hu_hu_hu_mus_False|28_88 (ssRNA)
RNA: GGGAGUUCUACAGUCCGACGAUCGGCAUAGUCAGGGUGCUUCGUGGUCAAGGUUGCGGCUGUCUCAGCAGCCAGGGUGUCCAGUUCCACUGUGGUGACCCCACUAUACAAGCCUUGGAUUACUUUCAUGGUGAUCUGAGCAGGCAACAGAGGAUUGAGCAUCA
B7: 82880966_82885890_579_3pUTR_ENSMUSG00000000627_ENSMUST00000000641|mouse|control|control (ssRNA)
RNA: GGGAGUUCUACAGUCCGACGAUCGCUGGAAACUGGACACAUCAAUAACCCCGCACUUCGGAUCAAAAGCGAAGGUGCCACACGUGAGGAGGUGAGAGGCAUUGGCAAUGGCGAGAAUCUGGAUAAAAUUGUGACAUUCGUCCUCAACAGAGGAUUGAGCAUCA
B8: chr14:49642940:49642941:-_ENSMUSG00000061244_ENSMUST00000162175|mus_mus|motif|central (ssRNA)
RNA: GGGAGUUCUACAGUCCGACGAUCUAAAGCAUAAUCAAUAUGCUCAAUACAUAAAAAUUCCACAAGAAUGGUAAAAAUUCGGAAGGCAUUCCUUGGUAAAUCAGAAGGAUCAGAAAGCCUAUGACAUCUUUCAAAGGCUUGUUUCAACAGAGGAUUGAGCAUCA
B9: chr3:142455422:142455423:-_ENSMUSG00000004591_ENSMUST00000043812|mus_mus|FALSE|FALSE (ssRNA)
RNA: GGGAGUUCUACAGUCCGACGAUCGGGAGAACAACAGAGUGACAGCCUAGGAGAAAAAAGGGAAAAACAAAACAAAAAUCUAAUAAAAUUCCAGCCCAGUGAAGAUCAUGAUUUGCAAACAGGCAUAUGGUAAGAGCGAUACAACAACAGAGGAUUGAGCAUCA
B10: chr7:74146866:74146867:+_ENSG00000077809_ENST00000416070|hu_hu|motif|central (ssRNA)
RNA: GGGAGUUCUACAGUCCGACGAUCUUCCUUUGCAAGUAAUAUCCUCUCCAGGCGAGGAAUUCCGUAAGUAGAUGGCCUUCGGAAAGGAAUUCCUUCAGGAAGUCCUUCUACAUAAAGAUCUUCAACAUGAGACUGGAAAAGAGGCAACAGAGGAUUGAGCAUCA
B11: 21140421_21141420_1149_CDS_ENSG00000141458_ENST00000269228|human|control|control (ssRNA)
RNA: GGGAGUUCUACAGUCCGACGAUCCUCCAUCCCAUGGACUGGAAAAUCUGAAAACACAGGAGUGAUGGUAAAAGGUGCCUGUCCAUUGUCCUUAUUGAACAUGUAUUCAAUCCAGUUGGUGGCAUUACAGGCGUCAGCGUCCUUCAACAGAGGAUUGAGCAUCA
B12: chr3:142455422:142455423:-_ENSMUSG00000004591_ENSMUST00000043812|mus_mus|motif|central (ssRNA)
RNA: B9 RNA with U80G, A81G
B13: chr16:94690093:94690094:+_ENSMUSG00000040785_ENSMUST00000117648|mus_hu|mus_mus_mus_hu_True|68_98 (ssRNA)
RNA: GGGAGUUCUACAGUCCGACGAUCGGGCUGGGAUGACAGCAGACAGCCCUCGAUUCCAGGGGGAAAAAAAAAUAGCCGAUACUAAUUAAAAAGUGUUAAUGAUUUUUGAAAAUCAGAUUACAUCUAUAAAAGAUGAAAAGCAAACAACAGAGGAUUGAGCAUCA
B14: 65373527_65373647_4270_3pUTR_ENSMUSG00000024589_ENSMUST00000163516|mouse|control|control (ssRNA)
RNA: GGGAGUUCUACAGUCCGACGAUCAGGGAGGCAGGAGCAAUCGCCACGAGUGAUAUUCGUGAAAAAAAAAAAAAAAAUGGAAACAAAACCAGAUGUGACCUCCAUAAAGUGCCUUCAGAAGGGACGCAGAUACAGCAAAGGAAGCAACAGAGGAUUGAGCAUCA
B15: chr17:34945718:34945719:+_ENSG00000005955_ENST00000304718|hu_hu|FALSE|FALSE (ssRNA)
RNA: GGGAGUUCUACAGUCCGACGAUCAUUUAACCGGCAGUAUUUAUUAAAUUUCUCCUUCAGAUGCUGUCGGUAUUGUUCUCUAUUGCUGUAGAAAGACUGGUUAUUAGCCAUAAAUGACUGUAUUUCAUCUUGUGAGAUAAAGAUCAACAGAGGAUUGAGCAUCA
B16: 90247206_90247326_4093_3pUTR_ENSMUSG00000012422_ENSMUST00000161568|mouse|control|control (ssRNA)
RNA: GGGAGUUCUACAGUCCGACGAUCUUCUCAGAAGUUAGUCAGGACCCCCUGUAACAAGGGCGAUUGCUAGCACCGUUUGAGAACAUUUAUUAUUACUAGAAGGUAACAAAGGAAGAGAAGAGCAGCCCUAAGAAUUUUCCAUUCCAACAGAGGAUUGAGCAUCA
B17: chr6:41757443:41757444:+_ENSG00000214736_ENST00000398881|hu_mus|hu_hu_hu_mus_False|98_108 (ssRNA)
RNA: GGGAGUUCUACAGUCCGACGAUCGAACUGUCUGCUGACCAGAGAAUAGCCGACACUGGGGGAUGGGGGGGCAGUGGGGGGGGGUUCAGGCAAGGAGAGGGAGUCAACUUCAGCUGCCACUCAGGUAGGAUCUUGUGGUCACAGCAACAGAGGAUUGAGCAUCA
B18: chr6:41757443:41757444:+_ENSG00000214736_ENST00000398881|hu_mus|hu_hu_hu_mus_False|78_98 (ssRNA)
RNA: GGGAGUUCUACAGUCCGACGAUCGAACCGUGCAGAGACCAGAGAAUAGCCGACACUGUGGACUCAAGGGGCAGUGGGGGGGGGUUCAGGCAAGGAGAGGGAGUCAACUUCAGCUGCCACUCAGGUAGGAUCUUGUGGUCACAGCAACAGAGGAUUGAGCAUCA
B19: 75758389_75758509_1054_3pUTR_ENSMUSG00000032932_ENSMUST00000046283|mouse|control|control (ssRNA)
RNA: GGGAGUUCUACAGUCCGACGAUCUCAGAAAGGCCAGGUCUAAACACUCUAUUCACAUGGUGACCAUCUCCUGGGGUGAGCUGGUCUUUUGGCAGUUCAGAGUCACCAUUCUGAGGUUCCUUGCUGUCCUUCCCCUCCACAGUGCAACAGAGGAUUGAGCAUCA
B20: chr6:41757443:41757444:+_ENSG00000214736_ENST00000398881|hu_mus|hu_hu_hu_mus_False|48_98 (ssRNA)
RNA: B18 RNA with U58G, A61G, C62A, C64G, A65G, A66G, C90G, A95G
B21: chr16:14738297:14738298:+_ENSG00000103429_ENST00000261658|hu_mus|FALSE|FALSE (ssRNA)
RNA: GGGAGUUCUACAGUCCGACGAUCGUUCAAGGUGGUGGGGUUAACCAGGGUGUCGUAGCAGCAGUGGCAGGAGAACUCGCUCACAGAAAUCUGAGGGCCGCUGCUUCUGACAGGAUGCUCUUCCUCCUGCUCUCUCAUGCUCAGCAACAGAGGAUUGAGCAUCA
B22: chr6:41757443:41757444:+_ENSG00000214736_ENST00000398881|hu_mus|hu_hu_hu_mus_False|98_98 (ssRNA)
RNA: B18 RNA with U58G, A61G, C62A, C64G, A65G, A66G

Where a chain is given by its changes, count along the chain named. The full ranking holds about 24,000 sequences; the median of “enrichment r” is about 0.99, and the highest 2% start at about 3.7. Only a selection was taken, and the highest values are over-represented in it overall.

The target in the experiment is T1, UNK ZnF1-3 (human, UniProt Q9C0B0 31-174).
T1 sequence: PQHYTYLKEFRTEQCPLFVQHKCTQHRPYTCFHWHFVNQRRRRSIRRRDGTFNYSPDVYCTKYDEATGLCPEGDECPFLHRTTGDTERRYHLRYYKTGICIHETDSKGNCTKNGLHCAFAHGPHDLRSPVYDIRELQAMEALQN
In words: nsRBNS (natural sequence RNA bind-n-seq); RBNS binding buffer (assumed for nsRBNS): 25 mM Tris pH 7.5, 150 mM KCl, 3 mM MgCl2, 0.01% Triton X-100, 500 ug/ml BSA, 20 U/ml SUPERase-In, 4 C; UNK is unkempt and MSI1 is Musashi-1; names of the RNAs are library labels; protein concentration not given here; high values mean tight binding.
B1 showed a binding signal of 0.772 enrichment R. B2 yielded a binding signal of 0.414 enrichment R. B3 registered a binding signal of 0.728 enrichment R. With B4, the binding signal came out at 0.333 enrichment R. Molecule B5 returned a binding signal of 1.69 enrichment R. Then B6, with 0.876 enrichment R.

Turning to B7, the binding signal came out at 2.22 enrichment R. B8 yielded a binding signal of 0.426 enrichment R. The molecule B9 showed a binding signal of 4.59 enrichment R. Consider B10, for which the binding signal worked out at 0.729 enrichment R. As for B11, the figure is 0.935 enrichment R. Take B12: the binding signal amounted to 5.45 enrichment R.

In turn, B13 registered a binding signal of 3.34 enrichment R. B14 gave a binding signal of 6.96 enrichment R. Then B15, with 0.361 enrichment R; and B16, with 0.591 enrichment R; and B17, with 4.46 enrichment R.

As for B18, the binding signal is 1.9 enrichment R. Take B19: the binding signal came out at 0.633 enrichment R. Regarding B20, the binding signal came out at 5.8 enrichment R.

In turn, B21 came in with a binding signal of 0.931 enrichment R. Consider B22, for which the binding signal was 3.31 enrichment R.
